Hits are enriched below; roughly 0.99% of the tested compounds scored in any of these assays.
BLM helicase inh: qHTS Assay for Inhibitors of Bloom's syndrome helicase (BLM) | RecQ-like DNA helicase BLM (Homo sapiens), P54132 | recombinant BLM DNA unwinding, fluorescence dequenching | Potency, µM (series often up to 56.1 µM), for inactives: at the highest dose activity change, negative = inhibition, actives largely listed as inhibitors | actives 0.2% (n = 350,000) | AID 2528, 2010;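 further: plate controls were vehicle for no effect and no enzyme for full effect; nearly all actives have a fitted effect of over 35% in size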
RECQ1 helicase: qHTS Assay for Inhibitors of RecQ-Like Dna Helicase 1 (RECQ1); ATP-dependent DNA helicase Q1 (Homo sapiens), P46063; RECQ1 DNA unwinding, red fluorescence kinetic read; Potency, µM (highest dose often 57.3 µM), for the others: top-dose activity, negative = inhibition, most hits filed as inhibitors; actives 0.54% (n = 240,000); AID 2549, 2010;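 further: plate controls were vehicle for no effect and no enzyme for full effect; nearly all actives have a fitted effect of over 30% in size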
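RECQ1T1 50 nM; forked duplex (20 bp + 30-nt ss tails) 200 nM, ATP 2 mM final; pH 8.0, 2 mM MgCl2, 2.5 ug/ml poly(dI-dC); 15 min compound preincubation; discontinuous kinetic read over 2 h at RT.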
WRN helicase inh: qHTS for Inhibitors of WRN Helicase; Bifunctional 3'-5' exonuclease/ATP-dependent helicase WRN (Homo sapiens), Q14191; WRN helicase unwinding, fluorescent forked duplex, kinetic; Potency, µM (doses to about 114 µM), without a hit: top-dose activity change, negative = inhibition, most hits filed as inhibitors; actives 0.46% (n = 360,000); further: nearly all actives have a fitted effect of over 55% in size
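Fluorescence dequenching readout, ex 525 nm/em 598 nm, kinetic mode: forked duplex DNA (100 nM final) with adjacent fluorophore and quencher unwound by WRN (20 nM final) with 2 mM ATP. Compound preincubation 15 min, room temperature.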
L3MBTL1 inh: qHTS Assay for the Inhibitors of L3MBTL1; Lethal(3)malignant brain tumor-like protein 1 (Homo sapiens), Q9Y468; AlphaScreen L3MBTL1–H3K9me1 peptide binding; Potency, µM (doses to about 57.1 µM), inactives show at the top dose activity, negative = inhibition, actives largely listed as inhibitors; AID 485360, 2010; actives 0.66% (n = 230,000); further: nearly all actives have a fitted effect of over 60% in size
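Displacement of a biotinylated histone H3(1-15) peptide monomethylated at Lys9 (75 nM) from L3MBTL1 (50 nM) was measured by AlphaScreen after a 30 min room-temperature compound incubation; cefsulodin titration served as intraplate control.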
FEN1 inh: qHTS Assay for the Inhibitors of Human Flap endonuclease 1 (FEN1); P39748; actives 0.35% (n = 390,000); Recombinant FEN1 flap cleavage, fluorescence, 15 min; Potency, µM (doses to about 114 µM), without a hit: at the top dose activity change, negative = inhibition, hits mostly inhibitors; further: nearly all actives have a fitted effect of over 65% in size
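Quantitative HTS format: each compound was titrated, incubated with 10 nM nuclease for 15 min at room temperature, then challenged with flap substrate at 50 nM final. Signal change over 15 min gave concentration–effect curves.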
* hit, by the source's call; i = inactive; ? = inconclusive; nt = no result given; [ ] = dose if it differs, or a comment. The call rests on the fitted dose curve; in most records, active means well fitted curve in the direction sought with a large enough effect; inconclusive means small, poorly fitted or top-dose-only effect, or another doubt; inactive means no such curve, though single readings can be large; an effect the other way counts as inactive or inconclusive. Unless noted, on the % scale 0 is the no-effect control and ±100 the full control effect; potency means the concentration at half of the fitted maximal effect.

SMILES | BLM helicase inh | RECQ1 helicase | WRN helicase inh | L3MBTL1 inh | FEN1 inh
CCOC(=O)C1CCN(Cc2ccc(O)c3ncccc23)CC1 | -13% | i | 6% | 28µM* | ?
O=C(Nc1cccc(NC(=O)c2ccc(-c3cccc(Br)c3)o2)c1)c1ccco1 | -13% | -12% | -9% | -4% | 7%
CC(=O)Nc1ccc(/C=C(\C#N)C(=O)NC2CCCCC2C)cc1 (centres undefined) | -2% | -4% | -3% | 36% | 8%
CN(C)[C@@H]1C(=O)C(C(=O)NCN2CCCC2)=C(O)[C@@]2(O)C(=O)C3=C(O)c4c(O)cccc4[C@@](C)(O)C3CC12 (some centres undefined) | 14µM* | 3.2µM* | nt | ? | nt
Cc1ccc(C(=O)CSc2nc(-c3ccccc3)nc3c2CCCC3)cc1C | -7% | nt | nt | nt | -2%
CC(=C\c1ccccc1)/C=C1/SC(=S)N(CCCC(=O)O)C1=O | -6% | nt | 50µM* | nt | ?
CS(=O)(=O)NN1C(=O)c2ccccc2NC1c1cccc2cccnc12 (centres undefined) | 1% | 0% | 3% | 10% | -1%
O=C(N/N=C/c1ccc(Sc2ccccn2)o1)c1cc2ccccc2cc1O | ? | -23% | ? | ? | 50µM*
Cc1ccc2c(CNC3CCC(C)CC3)c(C(=O)O)n(Cc3cccc(F)c3)c2c1 (centres undefined) | 1% | nt | nt | nt | -5%
O=[N+]([O-])c1cc2no[n+]([O-])c2cc1N1CCCCC1 | nt | nt | ? | nt | 50µM*
COc1cccc2c1C(=O)c1c(O)c3c(c(O)c1C2=O)C[C@@](O)(C(=O)CO)C[C@@H]3O[C@@H]1C[C@H](N)[C@H](O)[C@H](C)O1 | 25µM* | 16µM* | nt | nt | nt
Cc1ccc(S(=O)(=O)c2ccc([N+](=O)[O-])o2)cc1 | nt | nt | 14µM* | nt | 6%
Cc1cc2c([nH]c3ccccc32)c(C)n1 | 15% | nt | 7% | 2% | -17%
Cc1ccc(S(=O)(=O)N2CCOCC2)cc1NC(=O)Cn1nnc(-c2ccccc2)n1 | nt | nt | 6% | nt | nt
CC1(C)C([N+](=O)[O-])C(c2ccccc2O)NC(c2ccccc2O)C1[N+](=O)[O-] (centres undefined) | -11% | -15% | -14% | -13% | -10%
CCN(CC)S(=O)(=O)c1ccc2c(c1)nc(CN(C)C(=O)Nc1ccc(C)c(Cl)c1)n2C | 0% | nt | nt | nt | 11%
CCc1ccc(CN(C)C(C)C(=O)NCc2ccccc2)cc1 (centres undefined) | -4% | nt | 15% | nt | -2%
Cc1cc(N)ccc1-n1c(C)ccc1C | 0% | 3% | -9% | -6% | -13%
CCOc1nc(N=C(N)N)nc2c(C)cccc12 | 65% | 28% | 9%[11.6 µM] | -2% | 45µM*
CN(C)c1ccc(NC2=C(Cl)C(=O)c3ccccc3C2=O)cc1 | -19% | i | -25% | 16µM* | -34%
NC(N)=Nc1ccc(Cl)cc1 | 1% | -2% | nt | nt | nt
CCc1cccc(C)c1NC(=O)C1=C(C)C(=O)OC12CCC(C)CC2 (centres undefined) | -4% | nt | nt | nt | 2%
CCOc1ccccc1/C=N/NC(=O)c1cccc(S(=O)(=O)N(CC)CC)c1 | -6% | -4% | -10% | -1% | 2%
CS(=O)(=O)Nc1ccc(-c2ccc(/C=C3\SC(N)=NC3=O)o2)cc1 | -5% | nt | ? | -6% | -26%
Cc1ccnc2c1ccc1cccnc12 | nt | nt | -13% | 3.5µM* | ?
O=C(Cc1ccc(Cl)cc1)Nc1cccc(C(=O)Nc2ccccc2C(=O)O)c1 | -7% | nt | 89µM* | nt | 0%
O=Nc1c(-c2c(O)[nH]c3cc(Br)ccc23)[nH]c2ccccc12 | -16% | 28µM* | -14% | nt | -1%
S=C(Nc1ccccc1)Nc1nc2ccccc2n1CCOc1ccccc1 | -9% | -17% | -1% | 10µM* | 7%
N#Cc1cccc(N=c2ssnc2Cl)c1 | -3% | -6% | 25µM* | 2% | 2%

Screens: PubChem BioAssay, National Center for Advancing Translational Sciences (NCATS)
